Test results: the supplement of paper PMC4466140

Columns and labels:
Assay in all cases: SPOT peptide array binding signal intensity (averaged, normalized) (arbitrary units (background-subtracted, floor 0; scale differs between SH3 domains)); higher = stronger binding of the SH3 domain to the peptide
AgAbp1 = molecular target: AgAbp1
Summary of the method: (§1)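 Binding signal refers to normalized, background-subtracted spot intensity averaged over replicates, expressed in arbitrary units that differ between domains. GST-fused SH3 domains from four yeast species were incubated at 10 μg/ml overnight at 4°C on cellulose membranes of synthetic 15-mer peptides with cysteines replaced by serines. Bound protein was detected with anti-GST antibody, an HRP anti-mouse secondary and luminol, and quantified with Genespotter.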

AgBbc1 = molecular target: AgBbc1
Summary of the method: as §1

AgBem1-D1 = molecular target: AgBem1-D1
Summary of the method: as §1

AgBzz1-D1 = molecular target: AgBzz1-D1
Summary of the method: as §1

AgBzz1-D2 = molecular target: AgBzz1-D2
Summary of the method: as §1

AgCyk3 = molecular target: AgCyk3
Summary of the method: as §1

AgFus1 = molecular target: AgFus1
Summary of the method: as §1

AgHof1 = molecular target: AgHof1
Summary of the method: as §1

AgHse1 = molecular target: AgHse1
Summary of the method: as §1

AgLsb1 = molecular target: AgLsb1
Summary of the method: as §1

AgLsb4 = molecular target: AgLsb4
Summary of the method: as §1

AgMyo5 = molecular target: AgMyo5
Summary of the method: as §1

AgNbp2 = molecular target: AgNbp2
Summary of the method: as §1

AgRvs167 = molecular target: AgRvs167
Summary of the method: as §1

AgSho1 = molecular target: AgSho1
Summary of the method: as §1

AgSla1-D1-D2 = molecular target: AgSla1-D1-D2
Summary of the method: as §1

AgSla1-D3 = molecular target: AgSla1-D3
Summary of the method: as §1

CaAbp1-D1 = molecular target: CaAbp1-D1
Summary of the method: as §1

CaAbp1-D2 = molecular target: CaAbp1-D2
Summary of the method: as §1

CaBbc1 = molecular target: CaBbc1
Summary of the method: as §1

CaBem1-D1 = molecular target: CaBem1-D1
Summary of the method: as §1

CaBzz1-D1 = molecular target: CaBzz1-D1
Summary of the method: as §1

CaBzz1-D2 = molecular target: CaBzz1-D2
Summary of the method: as §1

CaCyk3 = molecular target: CaCyk3
Summary of the method: as §1

CaFus1 = molecular target: CaFus1
Summary of the method: as §1

CaHof1 = molecular target: CaHof1
Summary of the method: as §1

CaHse1 = molecular target: CaHse1
Summary of the method: as §1

CaLsb1 = molecular target: CaLsb1
Summary of the method: as §1

CaLsb4 = molecular target: CaLsb4
Summary of the method: as §1

CaMyo5 = molecular target: CaMyo5
Summary of the method: as §1

CaNbp2 = molecular target: CaNbp2
Summary of the method: as §1

CaRvs167 = molecular target: CaRvs167
Summary of the method: as §1

CaRvs167-3 = molecular target: CaRvs167-3
Summary of the method: as §1

CaSho1 = molecular target: CaSho1
Summary of the method: as §1

CaSla1-D1-D2 = molecular target: CaSla1-D1-D2
Summary of the method: as §1

CaSla1-D3 = molecular target: CaSla1-D3
Summary of the method: as §1

ScAbp1 = molecular target: ScAbp1
Summary of the method: as §1

ScBbc1 = molecular target: ScBbc1
Summary of the method: as §1

ScBem1-D1 = molecular target: ScBem1-D1
Summary of the method: as §1

ScBzz1-D1 = molecular target: ScBzz1-D1
Summary of the method: as §1

ScBzz1-D2 = molecular target: ScBzz1-D2
Summary of the method: as §1

ScCyk3 = molecular target: ScCyk3
Summary of the method: as §1

ScFus1 = molecular target: ScFus1
Summary of the method: as §1

ScHof1 = molecular target: ScHof1
Summary of the method: as §1

ScHse1 = molecular target: ScHse1
Summary of the method: as §1

ScLsb1 = molecular target: ScLsb1
Summary of the method: as §1

ScLsb2 = molecular target: ScLsb2
Summary of the method: as §1

ScLsb3 = molecular target: ScLsb3
Summary of the method: as §1

ScLsb4 = molecular target: ScLsb4
Summary of the method: as §1

ScMyo3 = molecular target: ScMyo3
Summary of the method: as §1

ScMyo5 = molecular target: ScMyo5
Summary of the method: as §1

ScNbp2 = molecular target: ScNbp2
Summary of the method: as §1

ScPex13 = molecular target: ScPex13
Summary of the method: as §1

ScRvs167 = molecular target: ScRvs167
Summary of the method: as §1

ScSho1 = molecular target: ScSho1
Summary of the method: as §1

ScSla1-D1-D2 = molecular target: ScSla1-D1-D2
Summary of the method: as §1

ScSla1-D3 = molecular target: ScSla1-D3
Summary of the method: as §1

SpAbp1-D1 = molecular target: SpAbp1-D1
Summary of the method: as §1

SpBbc1 = molecular target: SpBbc1
Summary of the method: as §1

SpBzz1-D1 = molecular target: SpBzz1-D1
Summary of the method: as §1

SpBzz1-D2 = molecular target: SpBzz1-D2
Summary of the method: as §1

SpCyk3 = molecular target: SpCyk3
Summary of the method: as §1

SpHof1 = molecular target: SpHof1
Summary of the method: as §1

SpHof1-2 = molecular target: SpHof1-2
Summary of the method: as §1

SpHof1-3 = molecular target: SpHof1-3
Summary of the method: as §1

SpHse1 = molecular target: SpHse1
Summary of the method: as §1

SpLsb1 = molecular target: SpLsb1
Summary of the method: as §1

SpLsb4 = molecular target: SpLsb4
Summary of the method: as §1

SpMyo1 = molecular target: SpMyo1
Summary of the method: as §1

SpNbp2 = molecular target: SpNbp2
Summary of the method: as §1

SpPex13 = molecular target: SpPex13
Summary of the method: as §1

SpRvs167 = molecular target: SpRvs167
Summary of the method: as §1

SpSla1-D1-D2 = molecular target: SpSla1-D1-D2
Summary of the method: as §1

SpSla1-D3 = molecular target: SpSla1-D3
Summary of the method: as §1

## PPPPPPPPPPPLPQS
AgAbp1
  SPOT peptide array binding signal intensity: 9
AgBbc1
  SPOT peptide array binding signal intensity: 0.5
AgBem1-D1
  SPOT peptide array binding signal intensity: 28
AgBzz1-D1
  SPOT peptide array binding signal intensity: 5
AgBzz1-D2
  SPOT peptide array binding signal intensity: 1
AgCyk3
  SPOT peptide array binding signal intensity: 2
AgFus1
  SPOT peptide array binding signal intensity: ≤ 0
AgHof1
  SPOT peptide array binding signal intensity: 228
AgHse1
  SPOT peptide array binding signal intensity: ≤ 0
AgLsb1
  SPOT peptide array binding signal intensity: ≤ 0
AgLsb4
  SPOT peptide array binding signal intensity: ≤ 0
AgMyo5
  SPOT peptide array binding signal intensity: 688
AgNbp2
  SPOT peptide array binding signal intensity: 2
AgRvs167
  SPOT peptide array binding signal intensity: 4.67
AgSho1
  SPOT peptide array binding signal intensity: ≤ 0
AgSla1-D1-D2
  SPOT peptide array binding signal intensity: ≤ 0
AgSla1-D3
  SPOT peptide array binding signal intensity: 0.5
CaAbp1-D1
  SPOT peptide array binding signal intensity: 4.5
CaAbp1-D2
  SPOT peptide array binding signal intensity: 3
CaBbc1
  SPOT peptide array binding signal intensity: ≤ 0
CaBem1-D1
  SPOT peptide array binding signal intensity: ≤ 0
CaBzz1-D1
  SPOT peptide array binding signal intensity: 1610
CaBzz1-D2
  SPOT peptide array binding signal intensity: 313
CaCyk3
  SPOT peptide array binding signal intensity: ≤ 0
CaFus1
  SPOT peptide array binding signal intensity: 8.5
CaHof1
  SPOT peptide array binding signal intensity: 0.75
CaHse1
  SPOT peptide array binding signal intensity: 11.2
CaLsb1
  SPOT peptide array binding signal intensity: 2.25
CaLsb4
  SPOT peptide array binding signal intensity: 16
CaMyo5
  SPOT peptide array binding signal intensity: 235

## RNNRPVPPPPPMRTT
AgAbp1
  SPOT peptide array binding signal intensity: 9
AgBbc1
  SPOT peptide array binding signal intensity: 519
AgBem1-D1
  SPOT peptide array binding signal intensity: 129
AgBzz1-D1
  SPOT peptide array binding signal intensity: 232
AgBzz1-D2
  SPOT peptide array binding signal intensity: 117
AgCyk3
  SPOT peptide array binding signal intensity: 15
AgFus1
  SPOT peptide array binding signal intensity: 11
AgHof1
  SPOT peptide array binding signal intensity: 95.5
AgHse1
  SPOT peptide array binding signal intensity: 23
AgLsb1
  SPOT peptide array binding signal intensity: 27
AgLsb4
  SPOT peptide array binding signal intensity: 131
AgMyo5
  SPOT peptide array binding signal intensity: 72.2
AgNbp2
  SPOT peptide array binding signal intensity: 59.5
AgRvs167
  SPOT peptide array binding signal intensity: 76.8
AgSho1
  SPOT peptide array binding signal intensity: 5
AgSla1-D1-D2
  SPOT peptide array binding signal intensity: 6
AgSla1-D3
  SPOT peptide array binding signal intensity: 21.5
CaAbp1-D1
  SPOT peptide array binding signal intensity: 53.5
CaAbp1-D2
  SPOT peptide array binding signal intensity: 11
CaBbc1
  SPOT peptide array binding signal intensity: 724
CaBem1-D1
  SPOT peptide array binding signal intensity: 108
CaBzz1-D1
  SPOT peptide array binding signal intensity: 5240
CaBzz1-D2
  SPOT peptide array binding signal intensity: 1310
CaCyk3
  SPOT peptide array binding signal intensity: 247
CaFus1
  SPOT peptide array binding signal intensity: 69
CaHof1
  SPOT peptide array binding signal intensity: 9.5
CaHse1
  SPOT peptide array binding signal intensity: 3
CaLsb1
  SPOT peptide array binding signal intensity: 2
CaLsb4
  SPOT peptide array binding signal intensity: 541
CaMyo5
  SPOT peptide array binding signal intensity: 34
CaNbp2
  SPOT peptide array binding signal intensity: 312
CaRvs167
  SPOT peptide array binding signal intensity: 392
CaRvs167-3
  SPOT peptide array binding signal intensity: 1
CaSho1
  SPOT peptide array binding signal intensity: 17
CaSla1-D1-D2
  SPOT peptide array binding signal intensity: 1140
CaSla1-D3
  SPOT peptide array binding signal intensity: 187
ScAbp1
  SPOT peptide array binding signal intensity: 10.5
ScBbc1
  SPOT peptide array binding signal intensity: 58
ScBem1-D1
  SPOT peptide array binding signal intensity: 4
ScBzz1-D1
  SPOT peptide array binding signal intensity: 453
ScBzz1-D2
  SPOT peptide array binding signal intensity: 113
ScCyk3
  SPOT peptide array binding signal intensity: 2.5
ScFus1
  SPOT peptide array binding signal intensity: 2.5
ScHof1
  SPOT peptide array binding signal intensity: 21
ScHse1
  SPOT peptide array binding signal intensity: 49.5
ScLsb1
  SPOT peptide array binding signal intensity: 27
ScLsb2
  SPOT peptide array binding signal intensity: 13.5
ScLsb3
  SPOT peptide array binding signal intensity: 1090
ScLsb4
  SPOT peptide array binding signal intensity: 500
ScMyo3
  SPOT peptide array binding signal intensity: 425
ScMyo5
  SPOT peptide array binding signal intensity: 156
ScNbp2
  SPOT peptide array binding signal intensity: 622
ScPex13
  SPOT peptide array binding signal intensity: 1210
ScRvs167
  SPOT peptide array binding signal intensity: 2320
ScSho1
  SPOT peptide array binding signal intensity: 99
ScSla1-D1-D2
  SPOT peptide array binding signal intensity: 1300
ScSla1-D3
  SPOT peptide array binding signal intensity: 56.5
SpAbp1-D1
  SPOT peptide array binding signal intensity: 15.5
SpBbc1
  SPOT peptide array binding signal intensity: 41
SpBzz1-D1
  SPOT peptide array binding signal intensity: 2280
SpBzz1-D2
  SPOT peptide array binding signal intensity: 28.8
SpCyk3
  SPOT peptide array binding signal intensity: 23
SpHof1
  SPOT peptide array binding signal intensity: 22.8
SpHof1-2
  SPOT peptide array binding signal intensity: 24.8
SpHof1-3
  SPOT peptide array binding signal intensity: 98.2
SpHse1
  SPOT peptide array binding signal intensity: 52
SpLsb1
  SPOT peptide array binding signal intensity: 44.2
SpLsb4
  SPOT peptide array binding signal intensity: 1450
SpMyo1
  SPOT peptide array binding signal intensity: 662
SpNbp2
  SPOT peptide array binding signal intensity: 8.5
SpPex13
  SPOT peptide array binding signal intensity: 19.5
SpRvs167
  SPOT peptide array binding signal intensity: 1030
SpSla1-D1-D2
  SPOT peptide array binding signal intensity: 134
SpSla1-D3
  SPOT peptide array binding signal intensity: 7
